In all, about 2,300 compounds went through this assay and about 1,000 (43%) were called active. The set was probably picked from earlier hits. The list shows a part of the results. Results with a measured potency or affinity are listed apart. Values without a mark were called inactive. How the calls were made is not given here.
Experiment: modified counter assay using GFP fluorescence, PhoP regulon inhibitor project, dose response (AID 1985)
Details: S. Typhi, 4 h; series mostly up to 150 µM; inhibition: at the top concentration

Row | SMILES | inhibition
1 | CCOC(=O)c1c(C)[nH]c(C(=O)CN2C(=O)NC(C)(c3ccc4ccccc4c3)C2=O)c1C (stereo unspecified) | -6.21%
2 | Cc1cc(=O)oc2ccc(OCC(=O)N3CCC(C)CC3)cc12 | 14.8%
3 | O=C(O)COc1ccc(F)cc1Br | 3.92%
4 | O=C(COc1ccc(Cl)cc1)N1CCN(C2CCCC2)CC1 | -26.3%
5 | CC1CC1C(=O)Nc1nc2ccc(S(C)(=O)=O)cc2s1 (stereo unspecified) | 6.02%
6 | CCOC(=O)Cc1csc(NC(=O)c2ccc(S(=O)(=O)N3CCCC3)cc2)n1 | -6.85%
7 | Cc1ccc(-c2nc(C(=O)NCCCN(C)C)cc3c2[nH]c2ccccc23)cc1 | 15.2%
8 | O=C(Cn1cnc2cc([N+](=O)[O-])ccc2c1=O)Nc1ccccc1Cl | 4.55%
9 | O=C(Nc1nccs1)c1ccc(Cl)cc1[N+](=O)[O-] | 2.12%
10 | O=C(NCCCN1CCOCC1)C(C(=O)c1ccccc1)n1ccccc1=O (stereo unspecified) | 25.3%
11 | CCCCNC(=S)Nc1ccc([N+](=O)[O-])cc1 | 37.9%
12 | COc1cc(CNc2ccc(N3CCN(C(C)=O)CC3)cc2)ccc1OCc1ccccc1 | -2.24%
13 | COc1cc(CNCCc2c[nH]c3ccccc23)ccc1OCc1ccccc1F | 8.11%
14 | COc1ccc(CNCCc2c[nH]c3ccccc23)c(OC)c1C | 0.46%
15 | O=C(Cn1c(C(F)(F)F)nc2ccccc21)NCCCN1CCOCC1 | -22.6%
16 | Cc1ccc(S(=O)(=O)N(Cc2n[nH]c(=S)n2-c2ccccc2)c2ccccc2)cc1 | -23%
17 | COc1ccccc1OCc1nnc(SCC(=O)NCc2ccco2)n1Cc1ccco1 | -24.1%
18 | O=C(Nc1ccc(Br)cc1)N1CCCCC1 | 22.6%
19 | O=C(Cn1nc(Cl)nc1Cl)c1ccc([N+](=O)[O-])cc1 | 27.9%
20 | CCn1c(CNC(=O)c2ccc(OC)cc2)nnc1SC | 1.63%
21 | COc1ccc(C(=O)NNS(=O)(=O)c2ccccc2)cc1OC | -24%
22 | CN(C)S(=O)(=O)c1cccc(NC(=O)c2cnccn2)c1 | 10.4%
23 | COc1cc(C(=O)NC(=S)Nc2cccc3nc(C)ccc23)cc(OC)c1OC | -5.39%
24 | CCOc1ccc2nnnn2n1 | -9.4%
25 | COc1ccc2c(c1)cc1n2CCN=C1N | -17.6%
26 | CCC(C)(C)NC(=O)COc1ccc(C(=O)c2ccccc2)cc1 | -7.83%

Row | SMILES | inhibition
27 | Cc1ccc(OCC(=O)N2CCN(S(C)(=O)=O)CC2)cc1 | -33.7%
28 | CCOCCCNC(=O)C(c1ccc(OC)cc1)N(Cc1cccs1)C(=O)c1ccccn1 (stereo unspecified) | 9.15%
29 | COCCCNC(=O)c1cc(OC)c(OC)c(OC)c1 | 10.2%
30 | Cc1oc2nc(SCCCC(=O)NCCCO)nc(N)c2c1C | -14.7%
31 | COc1cc(C(=O)Nc2ccc3c(c2)OCCO3)ccc1OC(C)C | 28.5%
32 | CCCC(C(=O)NCC1CCCO1)N(Cc1ccco1)C(=O)CNS(=O)(=O)c1ccc(F)cc1 (stereo unspecified) | 23%
33 | O=C1c2ccccc2C(=O)N1CCC(c1ccccc1)c1ccco1 (stereo unspecified) | -29.2%
34 | O=c1oc2ccccc2c(O)c1C(c1ccccn1)c1c(O)c2ccccc2oc1=O | 13.5%
35 | O=C(NC(=O)c1ccccc1)OCC1CCCN2CCCCC12 (stereo unspecified) | 0.4%
36 | O=C(CC(=O)NCc1ccccc1)NCc1ccccc1 | -27.6%
37 | Cc1cc(C)c2nc(/N=C(\N)NC(=O)c3ccccc3)nc(C)c2c1 | -14.7%
38 | S=C(Nc1ccccc1Cl)N(Cc1ccccc1)Cc1ccccn1 | -19.1%
39 | O=C(c1cccs1)N1CCN(S(=O)(=O)c2ccccc2)CC1 | -1.71%
40 | CC(C)(C)c1ccc(C(=O)NNC(=O)Cc2ccccc2)cc1 | -18.7%
41 | Cc1cc(C(=O)Nc2cccnc2)on1 | -8.91%
42 | CCOC(=O)c1ccc(NC(=O)c2cc3c(s2)CCC3)cc1 | -14.7%
43 | O=C(CCCc1ccccc1)Nc1cccnc1 | 21.9%
44 | Cc1cc(C)c([C@@H]2C[C@H]3CN(C4CCCC4)C(=O)[C@]34CCCN24)c(-n2cccn2)c1 | 7.68%
45 | CC(C)(C)c1ccc(OCCCNC2CCCC2)cc1 | 19.2%
46 | O=C(CCCOc1ccc(Cl)cc1Cl)NNC(=O)C1CCC1 | 32.7%
47 | CCCOc1ccc(C(=O)NNC(=S)NC(=O)c2ccco2)cc1 | 37.2%
48 | CCOc1ccc(NC(=O)c2ccc(N)cc2)cc1 | 22.8%
49 | CSCCC(NC(=O)c1ccc(Br)cc1)C(=O)O (stereo unspecified) | -19.7%
50 | Cc1ccc(CCNC(=O)C2CCN(S(=O)(=O)N3CCCC3)CC2)cc1 | 2.57%
51 | O=C1C=C(c2ccc(Cl)cc2)C(=O)N1Nc1ccccc1 | -5.69%
52 | CCCn1c(SCc2ccc(Cl)cc2)nc2c1c(=O)[nH]c(=O)n2C | -8.46%

Row | SMILES | inhibition
53 | CN1CCCN(C(c2ccccc2)c2ccc(Cl)cc2)CC1 (stereo unspecified) | 20.4%
54 | Cc1c(C(=O)Nc2ccncc2)sc2nc(-c3ccc(F)cc3)cn12 | 5.26%
55 | Clc1ccc(CNCc2cccs2)cc1Cl | -13.4%
56 | Fc1ccc(NC(=S)NCc2ccccc2Cl)cc1 | 9.03%
57 | COc1ccccc1CNC(=O)COC(=O)CCC(=O)c1cccs1 | 11.2%
58 | COc1cccc(CNc2nn[nH]n2)c1OC | 5.63%
59 | Fc1ccccc1CSc1ccc(-c2ccco2)nn1 | 2.22%
60 | O=C(O)CCSCc1ccccc1F | 12%
61 | COc1ccc2[nH]cc(CC(=O)O)c2c1 | -1.77%
62 | COc1ccc(C2=NN3C(C2)c2ccccc2OC3c2cccs2)cc1 (stereo unspecified) | 9.41%
63 | O=C(CSc1cccc2cccnc12)Nc1ccc(S(=O)(=O)N2CCOCC2)cc1 | 20.2%
64 | O=C(O)COc1ccccc1/C=N/NC(=O)c1cccc(S(=O)(=O)N2CCOCC2)c1 | 28%
65 | Cn1c(-c2ccc(Cl)cc2)cnc1N | -30.5%
66 | O=[N+]([O-])c1ccc(-c2cnc(NO)nc2)cc1 | 20.5%
67 | COc1cccc(C(=O)N(CN2CCCC2=O)c2cc(C)on2)c1 | -12.3%
68 | N#Cc1ccc(C2=NC(C(F)(F)F)(C(F)(F)F)c3c(n(Cc4ccco4)c(=O)[nH]c3=O)N2)cc1 | -13.8%
69 | COc1ccc(NC(=O)C2CCCN(C(=O)NC3CCCCC3)C2)cc1OC (stereo unspecified) | -14.7%
70 | CCN1CCN(c2nc3ccccc3nc2C(C#N)S(=O)(=O)c2ccc(C)cc2)CC1 (stereo unspecified) | 1.64%
71 | Cc1ccc(S(=O)(=O)NCC(=O)OCN2C(=O)c3ccccc3C2=O)cc1 | -33.3%
72 | COc1ccc(-c2cc(=NCC(=O)O)c3ccccc3o2)cc1 | 7.24%
73 | CCOC(=O)C(NC(C)=O)(Nc1cccc(F)c1)C(F)(F)F (stereo unspecified) | -16.7%
74 | O=C(Nc1cccc(F)c1)NC1CCCCC1 | 31.8%
75 | CC(=O)Nc1cccc(NC(=O)Nc2ccc(C)c(Cl)c2)c1 | 17.6%
76 | Cc1nc(NC2=NCN(CCCN3CCOCC3)CN2)nc2c(C)cccc12 | 18%
